From PubChem BioAssay (NCI) come the findings set out here.

The panel holds about 83,000 compounds, 20% with a hit somewhere; the sample as a whole holds those more often.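 Note: values are percent growth. 100 is the growth of untreated cells, values between 100 and 0 indicate rising inhibition; between -100 and 0 indicates cell death.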 Activity calls are given as the source filed them. Rule for the calls: active = growth percent below 10; inactive = the rest.

For this assay, the system named is MOLT-4 leukemia. The experiment in a line: NCI-60 one-dose screen, 48 h (100 = growth as untreated, 0 = no growth, -100 = all killed). Particulars: 10 µM unless noted.
`COc1cc2c(cc1O)CC[C@@H]1[C@@H]2CC[C@]2(C)[C@@H](NCCN(C)C)CC[C@@H]12`: the growth was -71.8% (active).

In the case of `COc1cccc2c1C(=O)c1c(O)c3c(c(O)c1C2=O)C[C@](O)(C(=O)CO)C[C@H]3O[C@@H]1C[C@@H](NC(=O)CCCN(C)C2(c3ccc(F)cc3)CC3CCC2C3)[C@H](O)[C@@H](C)O1` (stereo partly specified), the growth was -37% (active).

As to `O=c1cc(CSc2nnc(SCc3cc(=O)oc4c3ccc3ccccc34)o2)c2ccc3ccccc3c2o1`, the growth is 98% (inactive).

On to `COc1cc2c(cc1O)CC[C@@H]1[C@@H]2CC[C@]2(C)[C@@H](OCCN(C)C)CC[C@@H]12`, for which the growth was 33.9% (inactive).

On to `COc1ccc(-c2nnc(SCC(=O)c3ccc(Cl)cc3)o2)cc1`, for which the growth is 109% (inactive).

Turning to `NC(=NCCCOc1ccc(Cl)cc1)Nc1ccc(C(F)(F)F)cc1`, the growth is 4.99% (active).

As for `CCCCC[C@H]1C/C=C2/C(=O)C=C[C@@H]2C/C=C\CCCC(=O)O1`, the growth is -3.81% (active).

Consider `CNC(=O)c1cc(Oc2ccc(NC(=O)Nc3ccc(Cl)c(OC(F)(F)F)c3)c(F)c2)ccn1`, for which the growth is 20.2% (inactive).

With `COc1ccc2c(c1)C(=O)/C(=C/c1cccnc1)CC2`, the growth is 82.4% (inactive).

On to `COc1cccc(-c2nc(SCC(=O)Nc3ccc(C(=O)/C=C/c4ccc(OC)c(OC)c4)cc3)[nH]c(=O)c2C#N)c1`, for which the growth was 74.8% (inactive).

Take `CCCn1c(=O)[nH]c(N)c([C@H]2c3ccccc3Oc3[nH]c(=O)n(CCC)c(=O)c32)c1=O`: the growth is 39.5% (inactive).

Take `N#CN1CC[C@H](C(=O)Nc2cc3cc(C(N)=O)ccc3cn2)C1`: the growth was -18.1% (active).

For the compound `O=C1c2c(O)cc(O)cc2-c2c(-c3ccc(O)cc3)oc3cc(O)cc1c23`, the growth was 1.37% (active).

Regarding `O=C1/C(=C/c2ccccc2O)N=C2SCCCN12`, the growth was 115% (inactive).

In the case of `COc1ccc(-c2nc(SCC(=O)Nc3ccc(C(=O)/C=C/c4ccc(Cl)cc4)cc3)[nH]c(=O)c2C#N)cc1`, the growth is 84.4% (inactive).

For `COc1ccc2c(c1)CC/C(=C\c1cncc(Br)c1)C2=O`, the growth is 83.5% (inactive).

For `COc1ccc2c(c1)C(=O)/C(=C/c1ccccn1)CC2`, the growth is 21.5% (inactive).

As for `Cc1nc(Nc2ccc(F)c(Cl)c2)sc1C(=O)O`, the growth is 6.93% (active).

As to `CCOC(=O)c1sc(Nc2ccc(Cl)cc2)nc1C`, the growth is 10.7% (inactive).

Consider `CC(=O)O[C@H]1C(=O)[C@@]2(C)[C@H]([C@H](OC(=O)c3ccccc3)[C@]3(O)C[C@H](OC(=O)[C@H](OC(=O)CCC(=O)OC4CCC(S/N=C(N)/N=C(\N)N(C)C)CC4)[C@@H](NC(=O)c4ccccc4)c4ccccc4)C(C)=C1C3(C)C)[C@]1(OC(C)=O)CO[C@@H]1C[C@@H]2O` (stereo partly specified), for which the growth is 22.5% (inactive).

With `CC(=O)OC[C@H]1O[C@H](OC(C)=O)[C@H](NC(=O)/C=C/CCl)[C@@H](OC(C)=O)[C@@H]1OC(C)=O`, the growth is 81.9% (inactive).

With `COc1cc(-c2nc(C(=O)NCC(=O)NO)nn2-c2ccc(Cl)cc2)cc(OC)c1OC`, the growth was 97.4% (inactive).

In the case of `C=C1C(=O)O[C@H]2[C@H]1CC/C(COC(=O)NCCc1ccc(OC)c(OC)c1)=C\CC[C@@]1(C)O[C@@H]21`, the growth is 43.6% (inactive).

As for `CC/C=C\C[C@H](O)C/C=C1/C(=O)C=C[C@@]1(C)C/C=C\CCCC(=O)OC`, the growth is 94.4% (inactive).

Regarding `Cc1ccc2oc(=O)cc(C3c4ccc([nH]4)C(c4cc(=O)oc5ccc(C)cc45)c4ccc([nH]4)C(c4cc(=O)oc5ccc(C)cc45)c4ccc([nH]4)C(c4cc(=O)oc5ccc(C)cc45)c4ccc3[nH]4)c2c1` (stereo unspecified), the growth is -22.4% (active).

On to `COc1cccc2c1C(=O)c1c(O)c3c(c(O)c1C2=O)C[C@](O)(C(=O)CO)C[C@H]3O[C@@H]1C[C@@H](NC(=O)CCCCCN(C)C2(c3ccc(F)cc3)CC3CCC2C3)[C@H](O)[C@@H](C)O1` (stereo partly specified), for which the growth was -27.7% (active).

Turning to `NC(=NCCCC1(c2ccccc2)CCCC1)Nc1ccc(Cl)cc1`, the growth is -0.285% (active).

Consider `CCC#CC[C@H](O)C/C=C1/C(=O)C=C[C@@H]1C/C=C\CCCC(=O)OC`, for which the growth is 1.17% (active).

As to `O=c1oc2c(C(F)(F)F)cccc2cc1-c1csc(Nc2ccc(OCCF)cc2)n1`, the growth was 15.8% (inactive).

With `CNC(=O)c1cc(Oc2ccc(NC(=O)Nc3ccc(Cl)c(SC)c3)c(F)c2)ccn1`, the growth was 22.8% (inactive).

With `c1ccc2[nH]c(-c3ccc(Nc4nc(N5CCCC5)nc5[nH]ncc45)cc3)nc2c1`, the growth is -44.1% (active).
